# Experimental data reported in paper PMC7862700, “An all-to-all approach to the identification of sequence-specific readers for epigenetic DNA modifications on cytosine”.
# Columns and labels:
# Assay in all cases: DAPPL (digital affinity profiling via proximity ligation, sequencing); 10 mM Tris-HCl pH 7.5, 50 mM NaCl, 1 mM DTT, 4% glycerol, room temperature, 30 min; GST-TFs on glutathione beads, 16-mer random dsDNA library, 0.1% formaldehyde crosslink after washing; high values mean tight binding
# FEV = target: T1, FEV (Homo sapiens, UniProt Q99581 1-238); conditions: protein: recombinant; tags: N-terminal GST; dsDNA, one strand shown
# T1 sequence: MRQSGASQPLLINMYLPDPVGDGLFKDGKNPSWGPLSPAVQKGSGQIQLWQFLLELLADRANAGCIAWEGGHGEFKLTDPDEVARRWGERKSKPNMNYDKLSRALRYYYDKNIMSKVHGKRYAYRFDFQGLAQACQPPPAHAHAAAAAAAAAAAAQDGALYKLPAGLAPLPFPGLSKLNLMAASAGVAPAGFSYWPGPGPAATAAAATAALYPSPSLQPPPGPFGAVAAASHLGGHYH
# Procedure, shortened: (§1)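 Human transcription factors fused to GST were expressed in yeast, captured on glutathione beads, given DNA barcodes and pooled with a GST-only negative control. Pools were incubated with 200 nmole of a 16-mer random double-stranded DNA library in Tris/NaCl/DTT/glycerol buffer at room temperature for 30 min. They were then washed, crosslinked with 0.1% formaldehyde, proximity-ligated (BsaI/T4 ligase, 1 h, 37 °C), PCR-amplified and sequenced on an Illumina NextSeq500. Binding signal is each 6-mer's read frequency for a factor divided by its frequency for the GST control.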
# ETV5 = ETV5 (Homo sapiens, UniProt P41161 1-510); conditions: protein: recombinant; tags: N-terminal GST; dsDNA, one strand shown
# Sequence of ETV5 (P41161 whole entry): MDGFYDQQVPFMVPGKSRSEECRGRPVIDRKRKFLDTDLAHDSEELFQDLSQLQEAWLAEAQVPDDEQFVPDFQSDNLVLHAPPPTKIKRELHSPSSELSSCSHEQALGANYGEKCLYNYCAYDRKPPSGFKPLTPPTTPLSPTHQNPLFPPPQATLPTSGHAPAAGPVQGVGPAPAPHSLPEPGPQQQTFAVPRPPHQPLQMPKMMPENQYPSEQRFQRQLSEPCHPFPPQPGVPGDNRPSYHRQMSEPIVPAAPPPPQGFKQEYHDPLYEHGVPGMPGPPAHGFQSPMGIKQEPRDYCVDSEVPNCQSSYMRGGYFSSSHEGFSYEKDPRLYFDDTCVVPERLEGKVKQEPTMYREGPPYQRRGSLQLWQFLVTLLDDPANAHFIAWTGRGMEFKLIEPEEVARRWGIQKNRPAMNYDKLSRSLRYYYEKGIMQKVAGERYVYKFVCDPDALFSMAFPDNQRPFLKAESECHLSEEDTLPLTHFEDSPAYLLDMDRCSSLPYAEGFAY
# Procedure, shortened: as §1
# HSF1 = HSF1 (Homo sapiens, UniProt Q00613 1-529); conditions: protein: recombinant; tags: N-terminal GST; chain copies: 3; dsDNA, one strand shown
# Sequence of HSF1 (Q00613 whole entry): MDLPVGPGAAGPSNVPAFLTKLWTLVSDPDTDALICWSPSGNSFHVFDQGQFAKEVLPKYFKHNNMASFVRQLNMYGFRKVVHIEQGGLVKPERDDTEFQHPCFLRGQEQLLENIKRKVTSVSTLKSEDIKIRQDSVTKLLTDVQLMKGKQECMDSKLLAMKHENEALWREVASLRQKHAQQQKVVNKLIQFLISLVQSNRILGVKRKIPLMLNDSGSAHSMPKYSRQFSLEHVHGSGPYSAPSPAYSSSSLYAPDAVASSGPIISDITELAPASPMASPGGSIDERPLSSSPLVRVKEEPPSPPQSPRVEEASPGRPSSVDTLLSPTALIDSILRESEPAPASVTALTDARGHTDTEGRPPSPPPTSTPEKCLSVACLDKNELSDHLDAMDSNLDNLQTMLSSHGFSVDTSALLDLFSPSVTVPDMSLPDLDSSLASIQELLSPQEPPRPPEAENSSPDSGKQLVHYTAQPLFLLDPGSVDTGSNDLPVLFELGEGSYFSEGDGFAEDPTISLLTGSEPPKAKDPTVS
# Procedure, shortened: as §1
# SPIC = target: T2, SPIC (Homo sapiens, UniProt Q8N5J4 1-248); conditions: protein: recombinant; tags: N-terminal GST; dsDNA, one strand shown
# T2 sequence: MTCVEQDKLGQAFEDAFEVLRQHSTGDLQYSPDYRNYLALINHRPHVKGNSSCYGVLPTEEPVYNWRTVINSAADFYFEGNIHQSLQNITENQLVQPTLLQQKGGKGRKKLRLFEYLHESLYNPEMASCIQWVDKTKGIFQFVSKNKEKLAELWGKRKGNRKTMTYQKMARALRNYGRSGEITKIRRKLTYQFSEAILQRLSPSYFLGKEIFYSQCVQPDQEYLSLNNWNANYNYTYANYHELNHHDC
# Procedure, shortened: as §1
# ELF4 = ELF4 (Homo sapiens, UniProt Q99607 1-663); conditions: protein: recombinant; tags: N-terminal GST; dsDNA, one strand shown
# Sequence of ELF4 (Q99607 whole entry): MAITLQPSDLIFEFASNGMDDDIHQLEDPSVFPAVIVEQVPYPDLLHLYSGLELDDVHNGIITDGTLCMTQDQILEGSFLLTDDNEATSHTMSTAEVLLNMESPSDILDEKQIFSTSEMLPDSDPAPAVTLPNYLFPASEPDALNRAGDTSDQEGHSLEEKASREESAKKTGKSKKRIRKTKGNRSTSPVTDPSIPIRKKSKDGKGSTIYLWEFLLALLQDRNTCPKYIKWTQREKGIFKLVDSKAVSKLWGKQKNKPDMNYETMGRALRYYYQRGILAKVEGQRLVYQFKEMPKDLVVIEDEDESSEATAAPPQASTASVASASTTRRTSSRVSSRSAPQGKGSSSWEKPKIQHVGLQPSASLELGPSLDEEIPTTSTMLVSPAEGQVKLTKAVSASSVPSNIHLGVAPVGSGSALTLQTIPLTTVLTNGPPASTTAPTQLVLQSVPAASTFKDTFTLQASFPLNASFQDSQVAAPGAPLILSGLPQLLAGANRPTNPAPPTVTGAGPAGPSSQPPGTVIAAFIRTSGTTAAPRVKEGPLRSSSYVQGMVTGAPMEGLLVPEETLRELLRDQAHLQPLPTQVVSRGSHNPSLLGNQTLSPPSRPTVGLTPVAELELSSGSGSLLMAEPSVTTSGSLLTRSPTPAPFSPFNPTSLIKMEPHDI
# Procedure, shortened: as §1
# ELK4 = target: T3, ELK4 (Homo sapiens, UniProt P28324-2 1-405); conditions: protein: recombinant; tags: N-terminal GST; dsDNA, one strand shown
# T3 sequence: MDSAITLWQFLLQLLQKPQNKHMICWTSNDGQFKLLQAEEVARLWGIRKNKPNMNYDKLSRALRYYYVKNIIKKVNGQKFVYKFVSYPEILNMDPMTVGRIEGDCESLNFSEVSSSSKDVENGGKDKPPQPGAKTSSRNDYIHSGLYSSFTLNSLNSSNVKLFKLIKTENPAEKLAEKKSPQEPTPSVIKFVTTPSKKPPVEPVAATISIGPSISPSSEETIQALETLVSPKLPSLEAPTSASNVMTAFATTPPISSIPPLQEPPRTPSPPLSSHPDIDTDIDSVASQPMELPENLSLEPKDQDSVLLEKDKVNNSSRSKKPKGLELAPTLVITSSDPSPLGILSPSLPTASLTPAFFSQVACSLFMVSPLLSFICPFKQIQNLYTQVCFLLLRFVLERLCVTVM
# Procedure, shortened: as §1
# ETV2 = target: T4, ETV2 (Homo sapiens, UniProt O00321 1-342); conditions: protein: recombinant; tags: N-terminal GST; dsDNA, one strand shown
# T4 sequence: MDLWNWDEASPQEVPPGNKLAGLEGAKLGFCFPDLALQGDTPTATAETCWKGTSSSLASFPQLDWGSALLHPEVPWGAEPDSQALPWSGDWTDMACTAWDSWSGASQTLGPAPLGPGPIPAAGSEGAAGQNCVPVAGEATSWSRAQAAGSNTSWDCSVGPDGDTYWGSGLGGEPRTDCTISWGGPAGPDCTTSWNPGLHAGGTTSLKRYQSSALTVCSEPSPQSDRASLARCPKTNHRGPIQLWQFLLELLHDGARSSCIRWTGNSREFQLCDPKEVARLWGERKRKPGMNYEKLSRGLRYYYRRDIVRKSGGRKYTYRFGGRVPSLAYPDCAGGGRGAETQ
# Procedure, shortened: as §1
# ELF3 = target: T5, ELF3 (Homo sapiens, UniProt P78545 1-371); conditions: protein: recombinant; tags: N-terminal GST; dsDNA, one strand shown
# T5 sequence: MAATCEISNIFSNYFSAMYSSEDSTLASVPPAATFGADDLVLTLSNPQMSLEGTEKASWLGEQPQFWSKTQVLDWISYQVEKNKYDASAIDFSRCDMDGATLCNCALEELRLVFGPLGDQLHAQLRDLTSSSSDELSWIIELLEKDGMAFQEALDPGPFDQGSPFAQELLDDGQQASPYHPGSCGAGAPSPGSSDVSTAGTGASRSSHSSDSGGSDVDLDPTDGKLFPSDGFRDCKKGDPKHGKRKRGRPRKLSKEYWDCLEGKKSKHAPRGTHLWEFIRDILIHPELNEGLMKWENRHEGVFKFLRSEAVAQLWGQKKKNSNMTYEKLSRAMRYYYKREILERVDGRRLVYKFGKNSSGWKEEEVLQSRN
# Procedure, shortened: as §1
# CRX = CRX (Homo sapiens, UniProt O43186 1-299); conditions: protein: recombinant; tags: N-terminal GST; dsDNA, one strand shown
# Sequence of CRX (O43186 whole entry): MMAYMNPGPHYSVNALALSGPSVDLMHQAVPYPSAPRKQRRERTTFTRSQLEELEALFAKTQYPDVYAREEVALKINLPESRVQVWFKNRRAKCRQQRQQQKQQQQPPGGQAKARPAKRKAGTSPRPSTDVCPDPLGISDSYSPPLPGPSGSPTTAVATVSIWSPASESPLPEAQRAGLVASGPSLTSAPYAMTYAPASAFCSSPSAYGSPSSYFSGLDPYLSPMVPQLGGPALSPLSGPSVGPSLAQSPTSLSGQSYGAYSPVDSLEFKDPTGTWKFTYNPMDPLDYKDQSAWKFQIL
# Procedure, shortened: as §1
# ETV1 = ETV1 (Homo sapiens, UniProt P50549 1-477); conditions: protein: recombinant; tags: N-terminal GST; dsDNA, one strand shown
# Sequence of ETV1 (P50549 whole entry): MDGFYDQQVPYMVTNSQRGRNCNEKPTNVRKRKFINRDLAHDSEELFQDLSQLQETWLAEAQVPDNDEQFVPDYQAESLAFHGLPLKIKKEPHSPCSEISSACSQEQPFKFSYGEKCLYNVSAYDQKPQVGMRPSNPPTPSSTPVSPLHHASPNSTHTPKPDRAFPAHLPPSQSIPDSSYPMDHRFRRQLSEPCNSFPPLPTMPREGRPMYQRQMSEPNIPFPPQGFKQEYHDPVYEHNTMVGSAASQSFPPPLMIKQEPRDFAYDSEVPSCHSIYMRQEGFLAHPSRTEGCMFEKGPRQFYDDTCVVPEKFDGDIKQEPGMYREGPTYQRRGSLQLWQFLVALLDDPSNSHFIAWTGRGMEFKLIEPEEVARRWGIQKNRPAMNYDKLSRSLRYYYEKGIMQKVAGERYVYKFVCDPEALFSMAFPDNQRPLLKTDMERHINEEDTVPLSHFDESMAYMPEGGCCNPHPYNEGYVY
# Procedure, shortened: as §1
sequence,measurement,setting,value
ATATCG,binding signal,FEV,"1.1 fold enrichment (6-mer frequency, TF over GST control)"
same,binding signal,ETV5,"1.16 fold enrichment (6-mer frequency, TF over GST control)"
same,binding signal,HSF1,"1.14 fold enrichment (6-mer frequency, TF over GST control)"
same,binding signal,SPIC,"1.07 fold enrichment (6-mer frequency, TF over GST control)"
same,binding signal,ELF4,"1.22 fold enrichment (6-mer frequency, TF over GST control)"
same,binding signal,ELK4,"1.21 fold enrichment (6-mer frequency, TF over GST control)"
same,binding signal,ETV2,"1.18 fold enrichment (6-mer frequency, TF over GST control)"
same,binding signal,ELF3,"1.02 fold enrichment (6-mer frequency, TF over GST control)"
same,binding signal,CRX,"1.07 fold enrichment (6-mer frequency, TF over GST control)"
same,binding signal,ETV1,"1.22 fold enrichment (6-mer frequency, TF over GST control)"
